Screens (PubChem)
Compounds with a hit are over-represented: about 1.2% of the library has one in this group of screens.
VDR inhibitor = Inhibitors of the vitamin D receptor (VDR): qHTS; VDR-SRC2-3 peptide fluorescence polarization, 2 h; Potency, µM, for the others: max response, negative = inhibition, usual class: inhibitors; Vitamin D3 receptor (Homo sapiens), P11473; hit rate 0.93% among 400,000; note: potency is the fitted concentration of half-maximal effect; % is set by controls: 0 for no effect and ±100 for the full control effect
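The screen uses fluorescence polarization to detect compounds that interfere with recruitment of the SRC2-3 coactivator peptide to VDR; plates are read after 2 h at room temperature.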
USP1 inh = Inhibitors of USP1/UAF1: Primary Screen | Ubiquitin carboxyl-terminal hydrolase 1 (Homo sapiens), O94782 | recombinant USP1/UAF1, Ub-Rhodamine cleavage fluorescence | Potency, µM (top dose mostly 57.1 µM), for the others: top-dose activity change, negative = inhibition, usual class: inhibitors | hit rate 0.23% among 390,000; note: potency is the fitted concentration of half-maximal effect; % is set by controls: 0 for no effect and ±100 for the full control effect; nearly all actives have a fitted effect of over 60% in size
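USP1/UAF1 complex at 1 nM was preincubated with compound for 15 min at room temperature, then Ub-Rho substrate (150nM final) was added. Fluorescence (480/540 nm) was read kinetically, 6 reads every 60 seconds.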
EPAC2 agonist = qHTS for Agonist of cAMP-regulated guanine nucleotide exchange factor 4 (EPAC2): primary screen; Rap guanine nucleotide exchange factor 4 (Homo sapiens), Q8WZA2; EPAC2 activation, biochemical qHTS; response scale: 100% = 6.5 mM cAMP response; Potency, µM (titrated, usually from 154 µM), for inactives: top-dose activation, actives largely listed as activators; hit rate 0.079% among 360,000; note: potency is the fitted concentration of half-maximal effect; nearly all actives have a fitted effect of over 50% in size
Target sequence (Q8WZA2 whole entry, looked up): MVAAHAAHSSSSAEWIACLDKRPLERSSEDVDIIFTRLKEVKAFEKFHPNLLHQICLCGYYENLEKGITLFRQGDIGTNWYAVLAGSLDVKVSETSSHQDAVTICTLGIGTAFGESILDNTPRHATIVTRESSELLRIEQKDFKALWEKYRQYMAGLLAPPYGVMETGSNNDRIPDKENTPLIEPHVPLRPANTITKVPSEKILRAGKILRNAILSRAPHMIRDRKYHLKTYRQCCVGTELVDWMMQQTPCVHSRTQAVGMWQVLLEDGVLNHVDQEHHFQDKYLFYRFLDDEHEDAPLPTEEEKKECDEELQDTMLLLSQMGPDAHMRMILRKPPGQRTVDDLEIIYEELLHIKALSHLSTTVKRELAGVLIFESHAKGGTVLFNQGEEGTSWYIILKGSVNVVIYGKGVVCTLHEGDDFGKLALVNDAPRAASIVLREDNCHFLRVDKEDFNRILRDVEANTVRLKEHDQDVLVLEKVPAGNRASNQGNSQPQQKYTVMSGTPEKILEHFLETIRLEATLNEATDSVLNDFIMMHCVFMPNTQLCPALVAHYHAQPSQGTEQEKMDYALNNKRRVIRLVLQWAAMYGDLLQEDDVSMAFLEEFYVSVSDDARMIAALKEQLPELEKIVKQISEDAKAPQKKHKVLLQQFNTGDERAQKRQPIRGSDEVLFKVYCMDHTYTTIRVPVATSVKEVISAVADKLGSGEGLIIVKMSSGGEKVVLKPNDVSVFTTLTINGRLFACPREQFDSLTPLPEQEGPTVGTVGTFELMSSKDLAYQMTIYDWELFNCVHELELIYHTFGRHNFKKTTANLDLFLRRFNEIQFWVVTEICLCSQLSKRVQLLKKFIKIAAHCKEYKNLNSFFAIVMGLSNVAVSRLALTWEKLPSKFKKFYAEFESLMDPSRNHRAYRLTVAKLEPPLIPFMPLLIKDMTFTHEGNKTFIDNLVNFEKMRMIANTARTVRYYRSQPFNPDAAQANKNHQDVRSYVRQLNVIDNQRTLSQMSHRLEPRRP
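Each well held 100 nM EPAC2, 250 nM RAP1B-BODIPY-GDP and 50 uM GDP. Fluorescence, read at 5-min intervals to 30 min, was referenced to a 6.5 mM cAMP positive control.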
EPAC1 antag = qHTS for Antagonist of cAMP-regulated guanine nucleotide exchange factor 3 (EPAC1): primary screen. EPAC1 GEF assay, Rap1b-BODIPY-GDP exchange fluorescence. Potency, µM (highest dose often 115 µM), inactives show at the highest dose activity change, negative = inhibition, hits mostly inhibitors. hit rate 0.14% among 360,000;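 note: potency is the fitted concentration of half-maximal effect; plate controls were vehicle for no effect and positive control for full effect; nearly all actives have a fitted effect of over 50% in size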
EPAC1 agonist = qHTS for Agonist of cAMP-regulated guanine nucleotide exchange factor 3 (EPAC1): primary screen | AID 720707, 2013 | Potency, µM (series often up to 154 µM), without a hit: at the highest dose activation, most hits filed as activators | EPAC1 agonist qHTS, biochemical assay; response scale: 100% = response to 6.5 mM cAMP | Rap guanine nucleotide exchange factor 3 (Homo sapiens), O95398 | hit rate 0.073% among 360,000; note: potency is the fitted concentration of half-maximal effect; nearly all actives have a fitted effect of over 60% in size
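Multi-concentration qHTS readout: loss of Rap1B-bound BODIPY-GDP fluorescence driven by 100 nM EPAC1 with excess GDP (50 uM), monitored kinetically at room temperature; agonist response expressed relative to 6.5 mM cAMP.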
EPAC2 antag = qHTS for Antagonist of cAMP-regulated guanine nucleotide exchange factor 2 (EPAC2): primary screen. Rap guanine nucleotide exchange factor 4 (Homo sapiens), Q8WZA2. EPAC2 GEF exchange of Rap1B-BODIPY-GDP, fluorescence. Potency, µM (doses to about 114 µM), without a hit: top-dose activity, negative = inhibition, most hits filed as inhibitors. hit rate 0.18% among 360,000; note: potency is the fitted concentration of half-maximal effect; % is set by controls: 0 for no effect and ±100 for the full control effect; nearly all actives have a fitted effect of over 45% in size
USP1-UAF1 confirm = Inhibitors of USP1/UAF1: Hit Validation in Primary Assay; shares compounds with VDR inhibitor; Ub-Rhodamine cleavage, fluorescence kinetic read; Potency, µM (titrated, usually from 114 µM), inactives show top-dose activity change, negative = inhibition, hits mostly inhibitors; hit rate 50% among 50
VDR confirm = qHTS for Inhibitors of the vitamin D receptor (VDR): Hit Validation in Primary Screen | hit rate 89% among 840 | AID 602199, 2012 | shares compounds with VDR inhibitor | Potency, µM, actives largely listed as inhibitors | VDR-coactivator inhibition assay, qHTS confirmation; note: potency is the fitted concentration of half-maximal effect
VDR FP = qHTS for Inhibitors of the vitamin D receptor (VDR): Hit Validation using a Fluorescein Assay | shares compounds with VDR inhibitor | VDR-coactivator binding, fluorescein fluorescence polarization | Potency, µM (series often up to 57.1 µM), inactives show at the top dose activity change, negative = inhibition, most hits filed as inhibitors | hit rate 48% among 840 | AID 602200, 2012; note: potency is the fitted concentration of half-maximal effect
VDR bla = qHTS for Inhibitors of the vitamin D receptor (VDR): Hit Validation using a Beta-Lactamase Assay; AID 602202, 2012; hit rate 23% among 840; shares compounds with VDR inhibitor; VDR beta-lactamase reporter cells, FRET ratio; cells co-treated with VDR agonist LG190178; Potency, µM (titrated, usually from 46.1 µM), inactives show top-dose activity change, negative = inhibition, most hits filed as inhibitors; note: potency is the fitted concentration of half-maximal effect; % is set by controls: 0 for no effect and ±100 for the full control effect
VDR cytotox = qHTS for Inhibitors of the vitamin D receptor (VDR): Hit Validation using a Cytotoxicity Assay; cytotoxicity counter-screen, cell viability, qHTS; Potency, µM (top dose mostly 48.3 µM), for the others: top-dose activity change, negative = cytotoxicity, actives largely listed as cytotoxic; hit rate 18% among 840; shares compounds with VDR inhibitor;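 note: potency is the fitted concentration of half-maximal effect; plate controls were DMSO for no effect and high-concentration cycloheximide for full effect; nearly all actives have a fitted effect of over 75% in size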
Active calls of the source: *; ? = inconclusive; . = no result given. Calls come from the whole dose curve; as a rule, active = well fitted curve in the direction sought with a large enough effect; inconclusive = small, poorly fitted or top-dose-only effect, or another doubt; inactive = no such curve, though single readings can be large; an effect the other way counts as inactive or inconclusive.

SMILES	VDR inhibitor	USP1 inh	EPAC2 agonist	EPAC1 antag	EPAC1 agonist	EPAC2 antag	VDR confirm	VDR FP	VDR bla	VDR cytotox	others
CCC1C(=O)CC2CCN3C(=O)CCC1C23 (stereo unspecified)	-21%	.	.	.	.	.	.	.	.	.
CCOC(=O)C1=C([Si](C)(C)C)c2ccccc2N(S(=O)(=O)C(F)(F)F)C1C(=O)OCC (stereo unspecified)	4%	.	.	.	.	.	.	.	.	.
Cc1cc(N)ccc1-n1c(C)ccc1C	?	-18%	-11%	-7%	-5%	-3%	.	.	.	.
CCn1c(/C=C/c2c[nH]c3ccccc23)nc2ccccc2c1=O	-13%	-1%	1%	-4%	6%	-16%	.	.	.	.
COc1ccc(Cl)cc1C(Nc1cccnc1)c1ccc2cccnc2c1O (stereo unspecified)	20µM*	-25%	-3%	-15%	10%	-16%	21*	?	-30%	-19%
O=c1ccsn1Cc1ccccc1	?	-10%	3%	15%	-2%	-11%	.	.	.	.
Nc1nc2c(s1)CCc1c-2cnn1-c1ccccc1	20µM*	?	5%	-10%	-8%	?	4.5*	4µM*	?	?
O=C(CCS(=O)(=O)c1nc(-c2ccc3c(c2)OCO3)cc(C(F)(F)F)n1)Nc1ccc(F)cc1F	40µM*	?	.	.	.	.	11*	14µM*	?	2%
Cc1ccc(NS(=O)(=O)c2cc([N+](=O)[O-])ccc2NNC(=S)Nc2cc(C)ccc2C)c(C)c1	?	-14%	-5%	-13%	14%	-4%	.	.	.	.
O=C(Nc1cccc(S(=O)(=O)Nc2ccccc2F)c1)c1ccc2ccccc2n1	16µM*	-20%	9%	6%	18%	-16%	3.8*	?	-19%	-38%
CCS(=O)(=O)c1ncc(Cl)c(C(=O)N2CCN(c3cccc(Cl)c3)CC2)n1	8.9µM*	?	.	.	.	.	2.8*	2.8µM*	2.9µM*	9.5µM*
CCOC(=O)c1c(NC(=O)CSc2nnnn2-c2ccc(OC)cc2)sc(C)c1C	18µM*	-18%	4%	-2%	-16%	2%	?	?	7%	24%
O=C(/C=C/c1ccccc1)Nc1cccc(S(=O)(=O)Nc2ccccc2F)c1	11µM*	-8%	20%	-27%	22%	-15%	4.2*	?	18%	?
Cc1ccc(-c2nc3cnccn3c2Nc2ccccc2)o1	?	-21%	-2%	-20%	-4%	6%	.	.	.	.
CCC1CCCCN1C(=O)Cn1c(=O)n(-c2ccccc2C(F)(F)F)c(=O)c2c(C)c(C(=O)N(C)C)sc21 (stereo unspecified)	5%	-14%	.	.	.	.	.	.	.	.
Cc1cc(N2CCOCC2)ccc1/C=C\[N+](=O)[O-]	28µM*	-7%	8%	-1%	7%	3%	6.7*	43%	?	16µM*
CC(C)(C)CC(C)(C)c1cc(Cc2cc(C(C)(C)CC(C)(C)C)cc(-n3nc4ccccc4n3)c2O)c(O)c(-n2nc3ccccc3n2)c1	-2%	.	.	.	.	.	.	.	.	.
OCCN1CCN(CC/C=C2/c3ccccc3Sc3ccc(C(F)(F)F)cc32)CC1	?	-30%	7%	-22%	-20%	?	.	.	.	.	USP1-UAF1 confirm=?
CCC(=O)N1CCc2cc(S(=O)(=O)CCC(=O)Nc3ccc(Cl)c(C(F)(F)F)c3)ccc21	-14%	-30%	.	.	.	.	.	.	.	.
CCCCNC(=O)CSc1nc(CCC)nc2ccccc12	-7%	-22%	-11%	-6%	4%	-5%	.	.	.	.
Cc1cc(Br)cc2c1N(Cc1ccccc1OC(C)C)C(=O)C2=O	13µM*	-29%	.	.	.	.	4*	3.5µM*	23µM*	?
NC(N)=NCCC[C@H](N)C(=O)N1CCC[C@H]1C(=O)N1CCC[C@H]1C(=O)NCC(=O)N[C@@H](Cc1ccccc1)C(=O)N[C@@H](CO)C(=O)N1CCC[C@H]1C(=O)N[C@@H](Cc1ccccc1)C(=O)O	0%	.	.	.	.	.	.	.	.	.
O=C(c1ccco1)N1CCC[C@@]2(CCN(c3ccccn3)C2)C1	-15%	.	.	.	.	.	.	.	.	.
CCc1nnc(NC(=O)c2nc(S(=O)(=O)Cc3cccc(C)c3)ncc2Cl)s1	13µM*	-14%	-5%	-8%	-23%	-5%	3*	?	5.8µM*	?
Cn1nc([N+](=O)[O-])nc1Sc1nnc(-c2ccccc2)o1	-9%	-5%	-3%	-10%	0%	9%	.	.	.	.
CCOc1ccc(/C=C/C(=O)Nc2sc3c(c2C(=O)OC)C(C(=O)OC)CC3)cc1 (stereo unspecified)	22µM*	?	.	.	.	.	?	3.5µM*	13µM*	?
O=c1c2nc(Br)n([C@@H]3O[C@@H]4CO[P@@](O)(=S)O[C@H]4[C@H]3O)c2nc2[nH]c(-c3ccccc3)cn12	-1%	.	.	.	.	.	.	.	.	.
COc1ccccc1CNc1cc(-c2ccoc2)ncn1	16µM*	.	.	.	.	.	?	-5%	5%	10%
